A selection: hits, their analogues and other compounds. The true share with any hit is near 7%.
ADAM10 inh = ADAM10 inhibition, QFRET primary screen | recombinant ADAM10, EDANS/DABCYL FRET peptide cleavage, 3 h | inhibition, % at 7 µM | actives 0.62% (n = 370,000) | AID 720582;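 active means inhibition above a per-campaign cutoff equal to the mean of compounds falling between control-based bounds plus 3 SD, cut at about 20% in these data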
Target sequence (O14672 214-748 limits assumed): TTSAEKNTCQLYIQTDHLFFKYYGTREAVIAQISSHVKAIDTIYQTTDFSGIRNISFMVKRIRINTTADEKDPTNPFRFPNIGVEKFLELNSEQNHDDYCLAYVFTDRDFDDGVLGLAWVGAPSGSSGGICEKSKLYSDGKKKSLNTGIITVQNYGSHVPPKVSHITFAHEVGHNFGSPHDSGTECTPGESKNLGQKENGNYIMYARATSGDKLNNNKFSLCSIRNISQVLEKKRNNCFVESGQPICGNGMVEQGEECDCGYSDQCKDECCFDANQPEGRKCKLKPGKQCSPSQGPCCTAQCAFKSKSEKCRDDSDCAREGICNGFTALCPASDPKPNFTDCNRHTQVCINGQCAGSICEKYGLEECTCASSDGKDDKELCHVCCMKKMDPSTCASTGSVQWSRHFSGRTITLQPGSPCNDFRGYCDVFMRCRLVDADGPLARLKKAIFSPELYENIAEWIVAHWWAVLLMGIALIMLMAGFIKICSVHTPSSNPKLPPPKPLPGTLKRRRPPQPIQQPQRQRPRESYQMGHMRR
rCAG RNA binder = r(CAG) repeat RNA binding; inhibition, % at 3 µM; actives 1.3% (n = 370,000); TO-PRO-1 dye displacement fluorescence; AID 651821;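 active means inhibition above the plate cutoff, the mean of all test compounds on that plate plus 3 SD, cut at about 35% in these data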;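 further: higher means more dye released from RNA so lower well fluorescence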
AHR act = activates the human aryl hydrocarbon receptor; P35869; actives 2.5% (n = 320,000); activation, % at 5 µM; AHR-responsive luciferase reporter cells, luminescence; AID 2796; in the data active means activation above about 47%
GRIN3A LBD mod = modulates the human NR3A ligand-binding domain | NR3A LBD differential scanning fluorimetry, Tm shift; 0% = protein alone, 100% = glycine-bound protein | Tm shift relative to glycine control, % at 25 µM | actives 2.5% (n = 340,000) | AID 1259313;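 active means melting temperature shift of at least 10% of the positive control shift, at one fixed dose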
proKLK7 act = proKLK7 (human) activation, primary screen; P49862; purified proKLK7, EDANS-DABCYL substrate fluorescence; 100% is mature enzyme control, 0% vehicle; activation, % at 7 µM; actives 0.9% (n = 370,000); AID 652039;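 active means activation above the mean of all tested compounds plus 3 SD, computed per campaign excluding outliers beyond control limits, cut at about 13% in these data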
ADAM17 inh = inhibitors of human ADAM17; actives 0.83% (n = 370,000); inhibition, % at 6.95 µM; P78536; recombinant ADAM17, EDANS/DABCYL FRET peptide cleavage;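 active means inhibition above the mean of compounds lying between control limits plus 3 SD, set per campaign, cut at about 8.5% in these data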
AHR act confirm = confirmation of human aryl hydrocarbon receptor activators. shares compounds with AHR act. human cells, AHR-responsive luciferase reporter, luminescence. activation, % at 9 µM. actives 87% (n = 2,300). AID 2845; in the data active means activation above about 49%;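 further: HepG2 hepatoma cells carrying a DRE-driven firefly luciferase reporter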
PXR counter = activates human PXR in AHR activator counter-screen | shares compounds with AHR act | cell-based PXR reporter, luciferase luminescence | activation, % at 11.6 µM | actives 88% (n = 2,300); in the data active means activation above about 11%;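 further: human hepatoma DPX-2 cells expressing full-length human PXR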
Numbers stand for hits; . = inactive; / = not tested or not shown.

SMILES	ADAM10 inh	rCAG RNA binder	AHR act	GRIN3A LBD mod	proKLK7 act	ADAM17 inh	AHR act confirm	PXR counter
Cc1cc(C)n2nc(-c3ccc(Cl)cc3)cc2n1	.	.	98	.	.	.	120	27
COc1ccc2[nH]c3c(N4CC(C)OC(C)C4)ncnc3c2c1 (stereo not given)	.	.	126	.	.	.	94	22
COc1ccc(C2=NCCn3nc4cc(C(F)(F)F)ccc4c32)cc1	.	.	80	.	.	.	69	42
Fc1ccc(/C=N/NC(=S)Nc2ccc(Cl)cc2Cl)cc1	.	.	84.0	.	.	.	107.2	.
N#CCC(=O)Nc1ccc(C(=O)OCC(=O)NC(=O)Nc2ccc3c(c2)OCCO3)cc1	.	.	.	.	.	.	/	/
O=C(c1ccco1)N1CCC(c2nc3c(nnn3Cc3ccccc3Cl)c(=O)[nH]2)CC1	.	.	.	.	.	.	/	/
O=S(=O)(c1cccc(NC(=S)N2CCN(c3ccc(F)cc3)CC2)c1)C(F)F	.	.	.	.	.	.	/	/
Cc1cc(-c2n[nH]c(=S)n2/N=C/c2sccc2C)n[nH]1	.	.	111.5	.	.	.	91.5	25.0
COc1ccc(C(=O)Nc2cc(OC)c(NC(=O)c3ccco3)cc2OC)cc1	.	.	82	.	.	.	110	/
Clc1ccc2nc(-c3ccc(Cl)nc3)[nH]c2c1	.	.	87.1	/	.	.	137.9	.
COc1cccc(-n2c(SCC(=O)Nc3cc(C)on3)nc3c([nH]c4ccccc43)c2=O)c1	.	.	103	.	.	.	103	63
O=C(C[n+]1cc(Br)cc2ccccc21)c1ccc(Br)cc1	.	.	101	.	.	.	112	30
Cc1nc2cc(-c3ccc(Cl)cc3)nn2c(NCCN(C)C)c1C	.	.	114	.	.	.	102	15
COc1cccc(/C=C2/C(=O)NN(c3ccc(F)cc3)C2=O)c1	.	.	/	.	.	.	/	/
COC(=O)[C@]12C[C@H](CC(=O)NCc3cccs3)C(=O)N(CCC3=CCCCC3)C1=C[C@H](C(C)C)O[C@@H]2C1CC1	.	.	/	/	.	.	/	/
Nn1c(SCCOc2ccc(Cl)cc2)nnc1-c1cccnc1	.	.	91	.	.	.	125	22
COc1cc(/C=N/NC(=O)c2cccc(NC(=O)c3ccccc3)c2)ccc1O	.	.	99.5	.	.	.	88.3	/
CC/C(=N/Nc1ccc(Cl)cc1)c1cnnc(SC)n1	.	.	98	17	.	.	94	12
CCCCCCCCN1C(=O)[C@@H](CC(=O)NCc2ccc(C)o2)C[C@@]2(C(=O)OC)C1=C[C@H](COCc1ccccc1)O[C@@H]2C	.	.	/	/	.	.	/	/
COC(=O)[C@]12C[C@H](CC(=O)N3CCC(c4ccccc4)CC3)C(=O)N(Cc3ccc4c(c3)OCO4)C1=C[C@H](C(C)C)O[C@@H]2C1CC1	.	.	/	/	.	.	/	/
COC(=O)c1cc(C)[nH]c2c(C)cc3nc4ccccc4c3c12	.	.	95	.	.	.	100	156
Cc1ccc2oc(-c3cccc(NC(=O)c4ccc(Br)o4)c3C)nc2c1	.	.	.	.	.	.	/	/
Cn1c(=O)c2c(nc(/C=C/c3cccc(Cl)c3)n2C)n(C)c1=O	.	.	86	.	.	.	55	/
O=C(CSc1nc2c([nH]c3ccccc32)c(=O)n1-c1ccccc1F)NCC1CCCO1 (stereo not given)	.	.	96	.	.	.	98	112
C=CCn1c(SCC(=O)N2CCOCC2)nc2c([nH]c3ccccc32)c1=O	.	.	87.5	.	.	.	91.8	76.7
SMILES	ADAM10 inh	rCAG RNA binder	AHR act	GRIN3A LBD mod	proKLK7 act	ADAM17 inh	AHR act confirm	PXR counter
O=C(CN1C(=O)COc2ccc(Cl)cc21)Nc1ccccn1	.	.	.	.	.	.	/	/
c1cn(CCCNc2ncnc3sc4c(c23)CCC4)cn1	.	.	128	.	.	.	92	18
O=C(CN1CCCc2ccccc21)N/N=C/c1ccccc1	.	.	87	.	.	.	.	40
CCc1noc(C)c1C(=O)N1CCN(CC(=O)OC)CC1	.	.	/	/	.	.	/	/
COC(=O)[C@]12C[C@H](CC(=O)NCC34CC5CC(CC(C5)C3)C4)C(=O)N(Cc3ccco3)C1=C[C@H](C1CCCC1)O[C@@H]2C	.	.	/	/	.	.	/	/
O=C(CC1Nc2cccc3cccc(c23)NC1=O)Nc1ccccc1 (stereo not given)	.	.	136	.	.	.	99	79
CCN1C(=O)N/C(=C/c2cc(C)n(Cc3ccccc3)c2C)C1=O	.	.	136	.	.	.	103	230
COc1ccc(NC(=O)c2ccc(C)cc2)c(OC)c1	.	.	120	.	.	.	96	/
O=C1C2C3C=CC(C3)C2C(=O)N1/N=C/c1cn(Cc2ccccc2)c2ccccc12 (stereo not given)	.	.	.	.	.	.	/	/
Cc1cc(SCC(=O)c2cccs2)nc2ccccc12	.	.	99	.	.	.	103	155
CCN(CC)c1ccc(/C=C2\NC(=O)NC2=O)cc1	.	.	88	.	.	.	56	11
N#C/C(=C(\O)c1cc(Cl)sc1Cl)c1nc2ccccc2[nH]1	.	.	89	.	.	.	161	13
Fc1ccc2nc3[nH]c4ccccc4c3nc2c1	.	.	134	.	.	.	189	21
CC(C)C(=O)COc1c2occc2cc2ccc(=O)oc12	.	.	.	.	.	.	/	/
CCCC(=O)Nc1ccc(Cl)c(NC(=O)c2ccco2)c1	.	.	.	.	.	.	/	/
CN1C(=O)/C(=C/c2ccccc2OCc2ccccc2)NC1=S	.	.	90	.	.	.	64	30
COc1ccc(/C(N)=N/OC(=O)c2cccc([N+](=O)[O-])c2)cc1OC	.	.	.	.	.	.	/	/
CC(/C=C/c1ccccc1)=N\Nc1nc(C)cc(C)n1	.	.	89	.	.	.	.	28
COc1ccc(CCNC(=O)CSc2nc(=O)n3cc(C)ccc3n2)cc1OC	.	.	.	.	.	.	/	/
c1ccc2oc(C3=NNC(=NC4CC4)SC3)cc2c1	.	.	137.3	.	.	.	.	16.0
C=CCn1nnnc1SCC(=O)Nc1ccc(C(=O)OC)cc1	.	.	.	.	.	.	/	/
CNC(=S)N(CCc1c(C)[nH]c2ccc(C)cc12)Cc1ccc(OC)c(OC)c1	.	.	.	.	.	.	/	/
Cc1ccc2nc(-c3cc(N)cc(N)c3)oc2c1	.	.	.	.	.	.	/	/
O=C(O)COc1ccc(/C=C/c2nc(-c3ccccc3O)n[nH]2)cc1	.	.	.	.	.	.	/	/
Cc1cc(NC(=O)c2cccs2)ncc1NC(=O)C(C)(C)C	.	.	.	.	.	.	/	/
COC(=O)C1=C(C)N(C)C(=NCc2ccc3c(c2)OCO3)NC1c1cccc(Cl)c1 (stereo not given)	.	.	/	/	.	.	/	/
COc1ccc(-c2c(Cc3ccccc3)nc(NC(=O)c3ccccc3)n2C)cc1	.	.	/	/	.	.	/	/
COC(=O)c1c(-c2cccnc2)csc1NC(=O)c1ccc2c(c1)OCO2	.	.	113.6	.	.	.	.	.
C[C@H]1[C@@H](OC(=O)N2CCOCC2)CC[C@@]23CCCN2C(=O)CCC[C@@H]13	.	/	/	/	/	.	/	/
